# Rows were chosen to be rich in hits. Some 6.7% of all compounds tested hit in one or more screens of this group.
# Pf Dd2 inh: blocks growth of Plasmodium falciparum Dd2 parasites; activity change, % at 10 µM; 94,000 tested, 2.3% active; P. falciparum Dd2 growth, SYBR Green, 72 h; hits give low values; in the data active means activity change below about -80%; inconclusive means no clear call, values can overlap the other calls
# C diff HTS: blocks growth of Clostridium difficile; Clostridium difficile clinical isolate growth, OD600, 24 h; hits give low values; growth activity, negative = inhibition, % at 16 µg/mL (by protocol); 86,000 tested, 0.25% active; AID 1259249;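 active means mean growth activity at or below -80% and every replicate also at or below -80%; inconclusive means mean at or below -80% but some replicate above -80%; inactive means mean growth activity above -80%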;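 further: 0% = DMSO wells and -100% = levofloxacin 16 µg/mL wells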
# T cruzi growth-1: T. cruzi proliferation inhibition; inhibition, % at 8.34 µM; T. cruzi beta-gal in NIH3T3, GalScreen luminescence, 90 h; 77,000 tested, 5.9% active; AID 624255;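 active means mean inhibition above about 93%, with at least 55% of replicates each passing it, limit read from the data, passing the limit was not always enough; inconclusive means only one of those two conditions holds; inactive means neither condition holds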
# T cruzi growth-2: Trypanosoma cruzi proliferation inhibition | shares compounds with T cruzi growth-1 | T. cruzi beta-gal in NIH3T3, GalScreen luminescence, 90 h | inhibition, % at 8.35 µM | 5,600 tested, 72% active;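 active means mean replicate inhibition above about 95% and at least 55% of replicates individually reaching it, limit read from the data; inconclusive means only one of the two criteria is met; inactive means neither criterion is met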
# T cruzi growth-3: Trypanosoma cruzi proliferation inhibition; AID 651740; inhibition, % at 2.09 µM; 5,600 tested, 21% active; T. cruzi beta-gal in NIH3T3, GalScreen luminescence, 90 h; shares compounds with T cruzi growth-1;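 active means mean inhibition above about 95%, with at least 55% of replicates also reaching it, limit read from the data; inconclusive means meets just one of the two conditions; inactive means meets neither condition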;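 further: plate controls were neutral control median for no effect and positive control median for full effect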
# NIH3T3 tox: cytotoxicity in mouse NIH/3T3 fibroblasts; shares compounds with T cruzi growth-1; AID 651742; cytotoxicity (signal decrease), % at 8.35 µM; 5,600 tested, 14% active; NIH/3T3 viability, CellTiter-Glo ATP luminescence, 90 h;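 active means mean signal decrease across replicates above about 35% based on untreated-well scatter, with enough replicates individually passing, limit read from the data; inconclusive means no rule stated though some were filed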;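 further: 0% = median of neutral control wells and 100% = median of positive control wells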
# NIH3T3 tox 2: NIH/3T3 (mouse) viability loss. 5,600 tested, 56% active. shares compounds with T cruzi growth-1. AID 651744. inhibition, % at 24.9 µM. NIH/3T3 viability, CellTiter-Glo ATP luminescence, 90 h;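 active means mean loss of cell viability signal at or above a set limit, and enough replicates individually reaching it; inconclusive means meets only the mean limit or only the replicate share; inactive means meets neither condition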;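 further: 0% = median of neutral control wells and 100% = median of positive control wells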
# * = called active by the depositor; u = inconclusive; x = no result shown.
SMILES,Pf Dd2 inh,C diff HTS,T cruzi growth-1,others
C[C@H]1CN([C@@H](C)CO)S(=O)(=O)c2ccc(C#CC3CCCCC3)cc2O[C@@H]1CN(C)C(=O)Cc1ccncc1,-68,x,83,
CCN1[C@H](C(=O)OC)[C@@H](CO)[C@@H]2Cn3c(ccc(-c4cccc(C(=O)N(C)C)c4)c3=O)[C@@H]21,-19,4,96*,T cruzi growth-2=-38;T cruzi growth-3=-44;NIH3T3 tox=-12;NIH3T3 tox 2=-14
CC(C)NC(=O)N(C)C[C@H]1Oc2ccc(NC(=O)CCN3CCOCC3)cc2CC(=O)N([C@H](C)CO)C[C@@H]1C,24,-7,x,
CC(C)CC#Cc1ccc2c(c1)O[C@@H](CN(C)S(=O)(=O)c1cccc(F)c1)[C@H](C)CN([C@@H](C)CO)S2(=O)=O,u,10,110*,T cruzi growth-2=u;T cruzi growth-3=115*;NIH3T3 tox=34;NIH3T3 tox 2=68*
Cc1noc(C)c1NC(=O)N(C)C[C@H]1Oc2ccc(NC(=O)Nc3ccccc3)cc2CC(=O)N([C@@H](C)CO)C[C@H]1C,15,5,3,
C[C@@H]1CN([C@@H](C)CO)C(=O)c2cc(NC(=O)Nc3cccc4ccccc34)ccc2O[C@@H](C)CCCCO[C@H]1CN(C)C(=O)C1CCCCC1,-51,0,46,
O=C(NC1CCC1)[C@H]1[C@H](CO)[C@H]2Cn3c(ccc(C4=CCCC4)c3=O)[C@H]2N1C(=O)C1CCCC1,9,-5,39,
Cc1cccc(S(=O)(=O)N2C[C@@H](O)COC[C@@H]3O[C@@H](CC(=O)NCCCN4CCOCC4)CC[C@H]32)c1,-1,x,33,
C[C@@H]1CCCCO[C@@H](CN(C)S(=O)(=O)c2ccc(F)cc2)[C@H](C)CN([C@@H](C)CO)C(=O)c2cc(NC(=O)CCCN(C)C)ccc2O1,-3,4,2,
C[C@@H](O)C#Cc1ccc([C@@H]2[C@@H](CO)N3CCCCN(S(=O)(=O)c4ccccc4)C[C@@H]23)cc1,-6,-10,117*,T cruzi growth-2=41;T cruzi growth-3=9;NIH3T3 tox=10;NIH3T3 tox 2=26*
COc1ccc2c3c([nH]c2c1)[C@H](CO)N(Cc1ccccc1F)CC31CCN(C(=O)C2CCCC2)CC1,-18,-11,x,
CNC[C@H]1OCCCC[C@@H](C)Oc2ccc(NC(=O)Nc3ccc(C(F)(F)F)cc3)cc2C(=O)N([C@@H](C)CO)C[C@H]1C,-20,15,25,
CN1c2ccc(-c3ccc(F)cc3)cc2[C@@H]2[C@@H](CCN2C(=O)Cc2cccnc2)[C@H]1CO,6,-1,115*,T cruzi growth-2=117*;T cruzi growth-3=103*;NIH3T3 tox=-9;NIH3T3 tox 2=3
CC(C)C#Cc1ccc([C@H]2[C@@H](C#N)N(C(=O)C3CC3)[C@@H]2CO)cc1,7,-3,79,
C[C@@H]1CN([C@H](C)CO)C(=O)c2cccc(NC(=O)c3nc4ccccc4s3)c2O[C@@H]1CN(C)Cc1ccc(C(=O)O)cc1,-33,-1,31,
Cc1cc(C(=O)Nc2cccc3c2O[C@H](CN(C)S(=O)(=O)c2c(C)noc2C)[C@H](C)CN([C@H](C)CO)C3=O)n(C)n1,25,-4,73,
C[C@@H]1CCCCO[C@H](CN(C)C(=O)Cc2ccccc2)[C@@H](C)CN([C@@H](C)CO)C(=O)c2cc(NC(=O)Nc3ccc4c(c3)OCO4)ccc2O1,-84*,4,u,T cruzi growth-2=109*;T cruzi growth-3=30;NIH3T3 tox=-8;NIH3T3 tox 2=-3
C[C@H](O)C#Cc1ccc2c(c1)O[C@@H](CN(C)CC1CC1)[C@@H](C)CN([C@@H](C)CO)S2(=O)=O,11,-5,-89,
Cc1ccc(S(=O)(=O)N2C[C@@H](O)COC[C@@H]3O[C@@H](CC(=O)N[C@@H]4CCN(Cc5ccccc5)C4)CC[C@H]32)cc1,-9,x,63,
COc1ccc(NC(=O)Nc2ccc3c(c2)CC(=O)N([C@@H](C)CO)C[C@@H](C)[C@H](CN(C)CC2CC2)O3)cc1,-41,-3,26,
C[C@@H]1CN([C@@H](C)CO)C(=O)c2cc(NS(=O)(=O)c3ccc(Cl)cc3)ccc2O[C@H]1CN(C)S(=O)(=O)c1ccc(Cl)cc1,-7,-9,39,
N#C[C@@H]1[C@H](c2ccc(-c3ccc(F)cc3)cc2)[C@@H](CO)N1c1nc(-c2ccccc2)cs1,-21,-6,x,
